# High-throughput results: PubChem BioAssay, Broad Institute
# ALR inh: inhibitors of human ALR sulfhydryl oxidase, primary screen, biochemical, H2O2 detection, HRP-luminol luminescence, single point | FAD-linked sulfhydryl oxidase ALR (Homo sapiens), P55789 | purified ALR, DTT oxidation | inhibition, % (test concentration not listed) | 3.8% of 290,000 active | AID 485317, 2010;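 active means mean replicate inhibition above about 79%, with every replicate also reaching it, limit read from the data; inconclusive means only one of the two criteria met; inactive means mean below limit and not every replicate reaching it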
# Target sequence (P55789 whole entry, looked up): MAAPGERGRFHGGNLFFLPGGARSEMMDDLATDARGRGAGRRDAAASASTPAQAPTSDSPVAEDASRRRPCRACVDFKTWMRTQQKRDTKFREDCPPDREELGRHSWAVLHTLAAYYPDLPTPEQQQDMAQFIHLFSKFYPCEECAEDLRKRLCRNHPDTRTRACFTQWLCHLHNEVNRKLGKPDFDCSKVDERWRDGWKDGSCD
# PglD inh: C. jejuni PglD acetyltransferase inhibitors, primary screen, biochemical, DTNB colorimetric, single point; 0.098% of 360,000 active; AID 602405, 2012; purified PglD enzyme, DTNB colorimetric CoA detection; inhibition, % at 12.5 µM; UDP-N-acetylbacillosamine N-acetyltransferase PglD (Campylobacter jejuni); in the data active means inhibition above about 16%, passing the limit was not always enough; inconclusive means no clear call, values can overlap the other calls
# HIV Env fusion: inhibitors of HIV-1 Env-driven cell-cell fusion, primary screen, HeLa-JRFL effector, CEM21 target cells, luciferase; 1.1% of 360,000 active; inhibition, % at 12.3 µM; AID 651610, 2012;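 active means mean replicate inhibition score of at least 50 and every replicate individually at or above 50; inconclusive means only one of the two criteria met; inactive means mean below 50 and not all replicates reaching 50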;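 further: 0% = plate neutral controls and 100% = maraviroc near 300 nM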
# CASP6 VEID inh: human caspase-6 inhibitors, primary screen, biochemical, VEID-R110 fluorescence, single point, set 2; P55212; purified caspase-6, Z-VEID-R110 cleavage fluorescence; 0.53% of 350,000 active; inhibition, % at 12.5 µM;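 active means mean inhibition across replicates at least about 35%, with every replicate also reaching that limit, limit read from the data; inconclusive means only one of the two criteria met; inactive means neither criterion met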;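 further: 0% = median of neutral control wells and 100% = no fluorescence left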
# Target sequence (P55212 24-179 limits assumed): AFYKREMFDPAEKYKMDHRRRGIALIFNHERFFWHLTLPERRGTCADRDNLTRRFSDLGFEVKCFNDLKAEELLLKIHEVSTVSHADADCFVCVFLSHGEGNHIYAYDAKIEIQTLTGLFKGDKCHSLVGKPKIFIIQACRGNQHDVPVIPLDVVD
# Target sequence (P55212 194-293 limits assumed): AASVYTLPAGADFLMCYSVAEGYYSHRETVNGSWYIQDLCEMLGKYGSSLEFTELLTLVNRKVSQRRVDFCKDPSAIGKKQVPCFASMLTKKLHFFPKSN
# CFTR F508del cor: F508del CFTR correction, initial screen, CFBE line, single point. CFBE cells, YFP halide quenching; stimulated with forskolin plus potentiator P3; % fluorescence drop versus neutral controls. activity (quench increase), % at 7.58 µM. 0.36% of 350,000 active;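 active means mean added fluorescence quench of at least 8% versus neutral control, with both replicates also reaching 8%; inconclusive means only one of the mean or replicate conditions met; inactive means mean below 8% and not both replicates reaching 8%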;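 further: cells transiently co-express mutant CFTR-F508del with the halide-sensitive YFP; corrector assay measuring rescue of mutant channel to the surface after 24 h compound exposure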
# NSD2 HMT inh: NSD2 histone methyltransferase inhibitors, primary screen, biochemical, AlphaScreen, single concentration, set 2 | Histone-lysine N-methyltransferase NSD2 (Homo sapiens), O96028 | NSD2 peptide methylation, 120 min | inhibition, % at 12.5 µM | 0.54% of 310,000 active | AID 743445, 2014; in the data active means inhibition above about 50%
# * = called active by the depositor; ? = inconclusive; nt = no result shown; ! = not confirmed by another sample; [ ] = another dose, or the depositor's remark. Hits are enriched below; roughly 4.1% of the tested compounds scored in any of these assays.
SMILES,ALR inh,PglD inh,HIV Env fusion,CASP6 VEID inh,CFTR F508del cor,NSD2 HMT inh
CN(C(=O)c1cccc(NC(=O)Cc2ccc([N+](=O)[O-])cc2)c1)C1CCCCC1,2.0,-0.1,-12.6,-2.9,0.2,nt
O=C1Nc2ccccc2N2CCCC12 (configuration not stated),5.0,nt,nt,nt,nt,nt
CC(C)NC(=O)N1C[C@@H]2[C@H](c3ccccc31)[C@H](CO)N2Cc1ccc(Cl)cc1,nt,-1.8,nt,3.7,1.1,nt
CCc1cccc(NC(=O)C2CCCN2S(=O)(=O)c2ccc3c(c2)CC(C)N3C(C)=O)c1 (configuration not stated),0.7,-0.1,60.9*,-0.1,-0.5,nt
CC/C(=N\NS(=O)(=O)c1ccc(C)cc1)c1ccco1,97.8*,-6.6,6.1,-0.1,1.2,1.1
COc1ccc(CN(C)C[C@@H]2Oc3ccc(NS(=O)(=O)c4cccs4)cc3CC(=O)N([C@@H](C)CO)C[C@H]2C)cc1,nt,nt,nt,-1.6,-2.9,nt
Cc1ccccc1-c1nc(CS(=O)CC(=O)NCCN2CCOCC2)c(C)o1 (configuration not stated),99.2*,-0.1,nt,2.1,0.3,nt
O=C(CSc1nnc(-c2ccco2)o1)c1ccc[nH]1,97.7*,2.8,-22.0,12.7,-0.9,-5.3
Cc1cccc(OCc2n(CC(=O)OC3CC(C)CCC3C(C)C)c3ccccc3[n+]2C)c1 (configuration not stated),-11.7,nt,nt,nt,nt,29.8
Cc1cc2c(Nc3cccc(O)c3)ncnc2s1,98.8*,-2.8,3.4,-0.9,-1.0,7.9
O=C(NCC[C@@H]1CC[C@H](NS(=O)(=O)c2ccccc2F)[C@H](CO)O1)c1ccc(F)cc1,nt,1.7,2.9[16.7 µM],-0.3,4.7,nt
Cc1ccccc1N1C(=O)CC(Nc2ccc3c(c2)OCO3)C1=O (configuration not stated),94.9*,nt,-49.9,nt,nt,3.0
CCCCNC(=O)O[C@@H]1C[C@H]2CCCC(=O)N3CC[C@@H](C1)[C@@H]23,-13.7,-3.4,-3.3,-2.4,-0.6,nt
O=C(C[C@H]1CC[C@@H]2[C@H](COC[C@@H](O)CN2Cc2ccc(Oc3ccccc3)cc2)O1)N1CCCCC1,nt,-1.8,nt,1.2,-2.0,nt
Cc1nnc(SCC(=O)c2ccccc2F)n1Cc1ccccc1,93.8*,nt,-4.4,-3.5,1.2,-2.1
CC(=O)N/N=C/c1cc(C)n(-c2ccc(Br)cc2)c1C,97.6*,5.1,nt,2.0,-2.3,5.8
CCN(C[C@H]1N[C@@](C)(C(=O)OC)[C@H]2C(=O)N(Cc3ccccc3)C(=O)[C@@H]12)C(=O)Nc1ccc(F)cc1,nt,-4.4,57.2*,3.2,1.3,nt
C[C@@H]1CN([C@H](C)CO)S(=O)(=O)c2ccc(Br)cc2O[C@H]1CN(C)Cc1cccnc1,nt,0.5,1.5[16.7 µM],2.7,1.6,nt
Cc1cc(N2CCN(c3ccccc3)CC2)nc(N)n1,97.8*,1.3,18.5,nt,nt,1.5
COc1ccc(C(=O)Nc2nc3ccccc3s2)c(OC)c1,11.9,-1.7,79.3*,-0.7,4.6,nt
O=C(N[C@H]1CC[C@H](CC(=O)N2CCCCC2)O[C@@H]1CO)c1ccc2c(c1)OCO2,nt,-1.0,6.5[16.7 µM],0.2,0.4,nt
COc1ccc(O)c(/C=N/Nc2nc3ccccc3[nH]2)c1,98.9*,nt,-27.8,6.5,4.4,8.4
CCN(CC)c1ccc(NC(=O)CSc2ccsc2[N+](=O)[O-])c(C)c1,93.0*,nt,-72.1,nt,nt,7.1
CCCNC(=O)Nc1ccc2c(c1)OC[C@H](C)N(C(=O)c1ccccc1F)C[C@@H](C)[C@@H](OC)CN(C)C2=O,nt,-0.6,nt,0.4,-1.3,nt
COCC(=O)N(C)C[C@@H]1Oc2ncc(C#CC3(O)CCCC3)cc2C(=O)N([C@@H](C)CO)C[C@H]1C,nt,4.0,-1.7[16.7 µM],7.4,1.3,nt
SMILES,ALR inh,PglD inh,HIV Env fusion,CASP6 VEID inh,CFTR F508del cor,NSD2 HMT inh
FC(F)(F)c1cccc(Nc2cc(-c3ccccc3)nc3ncnn23)c1,-6.1,nt,7.4,0.9,-2.7,-1.0
C[C@@H]1CN([C@H](C)CO)C(=O)c2cc(NS(=O)(=O)c3ccc(Cl)cc3)ccc2O[C@@H](C)CCCCO[C@@H]1CN(C)Cc1ccc2c(c1)OCO2,nt,8.5,68.5*![16.7 µM],-4.8,-1.3,nt
CC1Cc2ccccc2N1C(=O)NC1CC(=O)N(c2ccc3c(c2)OCCO3)C1 (configuration not stated),10.9,nt,6.4,3.8,0.2,-1.3
Cc1ccc(S(=O)(=O)N(C)C[C@H]2OCCCC[C@H](C)Oc3ccc(NS(=O)(=O)c4cn(C)cn4)cc3C(=O)N([C@@H](C)CO)C[C@H]2C)cc1,nt,1.3,-0.1[16.7 µM],0.1,2.4,nt
Cc1ccc(Sc2cnn(-c3ccccc3)c(=O)c2Cl)cc1,62.4,2.5,nt,nt,nt,-2.2
O=C(NCc1ccc(F)cc1)[C@@H]1[C@@H](CO)[C@@H]2Cn3c(cccc3=O)[C@H]1N2,nt,1.5,nt,1.8,0.1,nt
C[C@H]1CN([C@@H](C)CO)S(=O)(=O)c2ccc(/C=C/c3ccccc3)cc2O[C@@H]1CN(C)Cc1ccccc1,nt,9.7,nt,1.7,5.4,nt
NC(=S)NN=Cc1nccc2c(N)cccc12,nt,-1.3,11.6,32.3,12.6*,nt
Cc1ccccc1-c1nc(CS(=O)CC(=O)NCc2ccccc2)c(C)o1 (configuration not stated),97.9*,0.2,-14.1,-1.2,3.1,nt
CC=Cc1ccc2n(c1=O)C[C@H]1[C@H](CO)[C@@H](C(=O)NCCOC)[C@@H]2N1Cc1nccs1 (mixture of isomers),nt,8.8,11.2[16.7 µM],4.7,nt,nt
Cc1cccc(NC(=O)CN(C2=NC3CS(=O)(=O)CC3S2)c2ccccc2F)c1 (configuration not stated),98.6*,-1.7,4.3,1.6,4.3,nt
Cc1cc(-c2n[nH]c(=S)o2)c(C)n1-c1ccccc1,95.0*,nt,-36.8,nt,nt,8.7
O=C(CSc1ccsc1[N+](=O)[O-])Nc1cc(F)ccc1F,nt,nt,-8.5,35.9*,0.7,6.6
C[C@@H]1CN([C@@H](C)CO)C(=O)c2cccc(NC(=O)Nc3cccc4ccccc34)c2O[C@H]1CN(C)CC1CC1,nt,1.8,13.8[16.7 µM],37.9*,-1.2,nt
Cc1cccc(O)c1C,nt,0.1,nt,-1.1,-2.7,nt
COc1ccc2c3c(n(C)c2c1)[C@H](CO)N(C(=O)c1ccccc1)CC31CN(C)C1,nt,nt,nt,nt,2.4,nt
CC(C)NC(=O)N1CC2(C1)[C@H](c1ccccc1)[C@@H](CO)N2CCC(F)(F)F,nt,nt,nt,-0.9,1.1,nt
C/C(=N\NC(=O)c1cccc(F)c1)c1ccc(NC(=O)Cc2ccccc2)cc1,-1.7,-4.4,-4.9,-0.4,-0.8,-0.6
S=c1[nH]cnc2scc(-c3ccc(Br)cc3)c12,-8.1,nt,26.2,0.1,2.9,-4.0
COc1ccc2nc3cc(Cl)ccc3c(Nc3cc(CN4CCCC4)c(O)c(CN4CCCC4)c3)c2n1,98.7*,6.7,-423.0,4.9,5.0,nt
Cc1ccc(-c2csc3nc[nH]c(=S)c23)cc1,96.6*,nt,-12.3,nt,nt,2.0
O=C(CN1CCN(S(=O)(=O)c2cc(Cl)ccc2Cl)CC1)Nc1ccc2c(c1)OCCO2,nt,nt,nt,nt,nt,0.0
CC(C)CC#Cc1cnc2c(c1)C(=O)N([C@H](C)CO)C[C@H](C)[C@H](CN(C)S(=O)(=O)c1cn(C)cn1)O2,nt,-3.5,17.8[16.7 µM],-2.1,-1.9,nt
